# Bioassay records: PubChem BioAssay, National Center for Advancing Translational Sciences (NCATS)
# Sampled rows, rich in hits. Any-hit rate of the full collection: about 5.1%.
# Tau fluor cs: counter-screen for tau fibril formation inhibitors | AID 1463 | Potency, µM (doses to about 57.7 µM) | 280,000 tested, 0.93% active | tau K18 P301L Alexa594 fluorescence, heparin fibrillization; note: nearly all actives have a fitted effect of over 55% in size
#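 Human K18 P301L tau (15 uM unlabeled plus 0.24 uM Alexa 594-labeled, final) in 100 mM sodium acetate pH 7 was mixed with compound and 20 uM heparin and incubated 6 hr at 37 C.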
# Tau fibril FP: blocks human tau fibril formation measured by polarization | P10636 | K18 P301L tau heparin fibrillization, Alexa594 FP, 6 h | Potency, µM (titrated, usually from 57.7 µM), most hits filed as inhibitors | 280,000 tested, 0.39% active | AID 1468; note: nearly all actives have a fitted effect of over 55% in size
# Target sequence (P10636 561-689 P618L limits assumed): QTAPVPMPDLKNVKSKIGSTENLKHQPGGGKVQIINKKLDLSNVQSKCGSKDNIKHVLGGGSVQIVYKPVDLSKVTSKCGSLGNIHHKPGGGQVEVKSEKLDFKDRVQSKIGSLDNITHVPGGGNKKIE
#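 Quantitative HTS format: compounds meet 15 uM recombinant K18 P301L tau and Alexa 594-tau tracer in 100 mM sodium acetate pH 7; 20 uM heparin triggers fibrillization at 37 C over 6 hr; FP gives the signal.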
# NPSR antag: antagonists of human neuropeptide S receptor cAMP signaling; CHO-NPSR cells, cAMP TR-FRET, antagonist mode; Potency, µM (top dose mostly 38.3 µM), most hits filed as inhibitors; 220,000 tested, 1% active; AID 1461; note: nearly all actives have a fitted effect of over 50% in size
# Target sequence (Q6W5P4 whole entry, looked up): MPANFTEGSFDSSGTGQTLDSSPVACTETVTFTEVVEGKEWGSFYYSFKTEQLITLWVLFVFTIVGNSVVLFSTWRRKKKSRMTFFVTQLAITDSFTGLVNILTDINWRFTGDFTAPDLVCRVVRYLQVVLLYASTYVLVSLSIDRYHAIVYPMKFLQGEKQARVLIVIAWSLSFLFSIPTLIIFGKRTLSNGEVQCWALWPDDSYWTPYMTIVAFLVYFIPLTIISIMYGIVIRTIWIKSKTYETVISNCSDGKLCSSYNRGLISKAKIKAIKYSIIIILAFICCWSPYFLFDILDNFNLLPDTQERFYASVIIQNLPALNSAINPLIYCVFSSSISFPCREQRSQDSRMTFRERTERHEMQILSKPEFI
# PNC assembly inh: inhibitors of perinucleolar compartment assembly. PC3M PTB-GFP, PNC prevalence imaging, 16 h; stronger effect = lower value. activity change (PNC), negative = inhibition, % at 10 µM. 140,000 tested, 3.1% active. AID 2417;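 active = readout at or below -70, meaning at least 70% loss of cells showing the perinucleolar compartment, a nuclear body marking cancer cells; inconclusive = readout between -30 and a set limit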
#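 Compounds are pinned in duplicate onto adhered PC3M cells stably expressing GFP-tagged PTB and incubated 16 h at 37 C. Cells are then fixed, nuclei stained with Hoechst, and PNC-positive cells counted.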
# Tau ThT inhib: tau fibrillization inhibition (ThT binding). P10636. recombinant tau K18 P301L (four-repeat tau fragment), heparin-induced fibrillization, ThT fluorescence. Potency, µM (titrated, usually from 57.4 µM), most hits filed as inhibitors. 270,000 tested, 2.1% active; note: nearly all actives have a fitted effect of over 55% in size
#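 K18 P301L tau (15 uM + 0.24 uM Alexa 594-tagged), heparin 20 uM, NaOAc pH 7, 6 h 37 C; ThT 30 uM, 1 h RT, ex 450/em 510 nm.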
# KDM4E inh: blocks human JMJD2E demethylase activity. Potency, µM (series often up to 57.1 µM), actives largely listed as inhibitors. AID 2147. 230,000 tested, 1.6% active. B2RXH2. JMJD2E catalytic domain, FDH-coupled NADH fluorescence (FDH is formaldehyde dehydrogenase); note: nearly all actives have a fitted effect of over 50% in size
# Numbers stand for hits; . = inactive; ? = inconclusive; / = not tested or not shown; ! = a repeat was not active; [ ] = another dose, or the depositor's remark. Unless noted, calls come from the whole dose curve; as a rule, active = well fitted curve in the direction sought with a large enough effect; inconclusive = small, poorly fitted or top-dose-only effect, or another doubt; inactive = no such curve, though single readings can be large; an effect the other way counts as inactive or inconclusive.
SMILES,Tau fluor cs,Tau fibril FP,NPSR antag,PNC assembly inh,Tau ThT inhib,KDM4E inh
O=c1nc2c(O)cccn2c2c1c(=O)[nH]c1ccccc12,.,?,.,?,?,11µM
CCOC(=O)C(=O)N=Nc1c(O)[nH]c2ccccc12,.,.,.,.,.,.
COc1ccc(S(=O)(=O)NCCc2cn3ccsc3n2)cc1OC,.,.,/,/,.,/
CSc1cccc(NC(=O)c2c(Cl)cnn2C)c1,.,.,.,.,.,.
CC/C(=C(\c1ccccc1)c1ccc(OCCN(C)C)cc1)c1ccccc1,.,.,.,/,?,20µM!
COc1ccc(NC(=O)CNS(=O)(=O)c2ccc(Cl)cc2)cc1OC,.,.,.,-113.8,.,.
COc1cc(CNc2ncnc3c2[nH]c2ccc(C)cc23)cc(OC)c1,15.8µM[quencher],.,.,/,.,?
CCCCOc1ccc(C(=O)Nc2ccc(N3CCN(C(=O)C(C)C)CC3)cc2)cc1,.,.,.,?,2µM,?
CCCCNCc1cc(OCC)c(OCC(N)=O)cc1Br,.,.,.,.,.,.
Cc1cc(O)c(C=O)c2c1C(=O)Oc1c(C)c(O)c3c(c1O2)C(O)OC3=O (stereo not given),?,?,/,/,7.9µM,?
COc1ccc(OC)c(NC(=S)N(CCc2c(C)[nH]c3ccccc23)Cc2cccs2)c1,7.1µM[quencher],.,.,.,.,.
Cc1ccc(CCNC(=O)c2cc3sccc3n2Cc2ccc(Cl)cc2)cc1,.,.,/,/,.,/
CC1(C)CC(Nc2ccc(Nc3ccccc3)cc2)CC(C)(C)N1,28µM[quencher],?,.,/,?,.
CN(C)S(=O)(=O)c1cccc(NC(=O)COC(=O)CCC(=O)c2ccc(F)cc2)c1,.,.,.,.,.,.
COC(=O)c1scc(-c2ccc(C)cc2)c1S(=O)(=O)Nc1cccc(C(F)(F)F)c1,.,.,/,/,.,/
Cc1cc(C(=O)NNC(=S)Nc2ccccc2)nn1C,.,.,.,/,.,8.9µM
CCc1ccc(OCC(=O)NCCN(C)C)c(Br)c1,.,.,.,.,.,.
CCOC(=O)c1c(C)n(-c2ccc(C)cc2)c2ccc(O)c(CN(C)C)c12,.,.,.,/,.,.
Cc1ccccc1C(=O)N1CCN(c2ccc(NC(=O)c3ccc4c(c3)OCO4)cc2)CC1,?,.,.,/,12.6µM,?
COc1cccc(C(=O)n2nc(-c3ccco3)nc2NCc2cccs2)c1,?,.,/,/,?,/
CCOC(=O)c1cc[n+](CC(=O)c2ccc(F)cc2)cc1,.,.,.,.,.,32µM
O=C(Nc1ccncc1)Nc1ccc(F)c(Cl)c1,?,?,.,/,.,.
Cc1ccc(N(C)S(=O)(=O)c2ccc3[nH]c4c(c3c2)CCCC4)cc1,14µM[quencher],.,/,/,.,/
CCOC(=O)C1CCN(c2c(C(=O)c3ccc(OCC)cc3)cnc3ccc(OC)cc23)CC1,.,.,/,/,?,/
COc1ccc(CNC(=O)CCc2c(C)nc3c(c2C)c(=O)n(C)c(=O)n3C)cc1,.,.,/,/,.,/
SMILES,Tau fluor cs,Tau fibril FP,NPSR antag,PNC assembly inh,Tau ThT inhib,KDM4E inh
O=C(NCc1ccco1)c1cccc(S(=O)(=O)N2CCCCC2)c1,.,.,.,-100,.,.
COc1ccc(NC(=O)Cn2cnc3c(cnn3C(C)(C)C)c2=O)cc1OC,.,.,.,/,.,.
CCn1c(SCC(=O)c2ccc(O)c(O)c2)nnc1-c1ccccc1,.,.,.,.,?,13µM
C=CCNc1nc(-c2ccc([N+](=O)[O-])cc2)cs1,.,.,.,-114,7.1µM,.
CSc1c(CC(=O)Nc2ccccc2C(F)(F)F)n(Cc2ccccc2)c2ccccc12,.,.,.,-106,.,.
Cc1ccc(Nc2cc(C)nn2-c2nc(C)cc(C)n2)cc1,.,.,0.794µM,.,?,.
Cc1cc(-c2ccco2)n(-c2ccccc2)n1,.,?,.,?,31.6µM,?
Cc1c(CN2CCCC(C)C2)c(O)n(CCO)c(=O)c1C#N (stereo not given),.[2.34 µM],.,.,/,.,.
